# GC-B act: GC-B (human) receptor activation. activation, % at 10 µM. P20594. actives 0.11% (n = 370,000). HEK293-GC-B cells, CNP EC30, cGMP TR-FRET; 0% at EC30 CNP, 100% saturating CNP;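 active = activation at 10 µM reaching about 35% in either raw or pattern-adjusted values, limit read from the data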
# FAS TE block: FAS thioesterase (human) inhibition; recombinant FAS-TE, OMFH fluorogenic substrate, fluorescence endpoint; P49327; inhibition, % at 15 µM; actives 0.67% (n = 360,000);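 active = compounds whose normalised, plate-corrected inhibition of enzyme fluorescence in the single-dose primary screen is 50% or more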
# GC-A act: GC-A (human) enzyme activation; P16066; HEK293 GC-A cells, cGMP TR-FRET, EC30 ANP; 0% at EC30 ANP, 100% saturating ANP; activation, % at 10 µM; actives 0.14% (n = 370,000); AID 1671463; in the data active = activation above about 40%
# ADAM10 inh: inhibits human ADAM10; recombinant ADAM10, EDANS/DABCYL FRET peptide cleavage, 3 h; actives 0.62% (n = 370,000); inhibition, % at 7 µM; O14672;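 active = inhibition above a per-campaign cutoff equal to the mean of compounds falling between control-based bounds plus 3 SD, cut at about 20% in these data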
# ADAM17 inh: inhibits human ADAM17. recombinant ADAM17, EDANS/DABCYL FRET peptide cleavage. actives 0.83% (n = 370,000). inhibition, % at 6.95 µM. P78536. AID 720648;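 active = inhibition above the mean of compounds lying between control limits plus 3 SD, set per campaign, cut at about 8.5% in these data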
# Target sequence (P78536 215-824 limits assumed): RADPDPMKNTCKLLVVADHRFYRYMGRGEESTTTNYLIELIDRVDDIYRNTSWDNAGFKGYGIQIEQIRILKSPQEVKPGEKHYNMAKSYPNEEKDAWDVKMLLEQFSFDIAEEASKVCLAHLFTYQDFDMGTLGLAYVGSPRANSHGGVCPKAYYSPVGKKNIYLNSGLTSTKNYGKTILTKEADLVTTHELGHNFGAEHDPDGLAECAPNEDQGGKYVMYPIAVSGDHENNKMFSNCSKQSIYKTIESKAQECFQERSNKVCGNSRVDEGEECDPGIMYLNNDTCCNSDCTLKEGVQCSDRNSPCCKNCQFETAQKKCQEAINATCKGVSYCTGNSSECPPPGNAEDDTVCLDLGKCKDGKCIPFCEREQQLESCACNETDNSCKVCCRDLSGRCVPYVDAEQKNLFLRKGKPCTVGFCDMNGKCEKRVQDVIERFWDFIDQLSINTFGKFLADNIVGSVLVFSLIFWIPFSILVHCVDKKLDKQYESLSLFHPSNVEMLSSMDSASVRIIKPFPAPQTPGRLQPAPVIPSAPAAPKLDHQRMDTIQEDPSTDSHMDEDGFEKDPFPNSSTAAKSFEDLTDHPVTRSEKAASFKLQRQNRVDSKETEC
# ADAM10 counter: ADAM10 inhibition, counter-screen for ADAM17 exosite hits. inhibition, % at 6.95 µM. actives 47% (n = 2,900). recombinant ADAM10, EDANS/DABCYL FRET peptide cleavage, 3 h. AID 743256. shares compounds with ADAM17 inh;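 active = mean inhibition over the triplicate runs exceeds the activity threshold set in the earlier primary screen, cut at about 20% in these data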
# ADAM17 confirm: human ADAM17 inhibition, confirmation; shares compounds with ADAM17 inh; recombinant ADAM17, EDANS/DABCYL QFRET peptide cleavage; inhibition, % at 6.95 µM; actives 65% (n = 2,900); AID 743257;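 active = mean inhibition across replicates above the hit cutoff set in the primary screen, cut at about 8.5% in these data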
# Numbers stand for hits; . = inactive; / = no result given. An excerpt weighted towards active compounds, which were near 2% of everything screened.
SMILES,GC-B act,FAS TE block,GC-A act,ADAM10 inh,ADAM17 inh,ADAM10 counter,ADAM17 confirm
O=S(=O)(c1ccccc1)N1CCc2ccccc2C1,.,.,.,.,.,/,/
CC(=O)Nc1ccc(S(=O)(=O)NCC(=O)OCC(=O)NCc2ccc3c(c2)OCO3)cc1,.,.,.,.,9.6,.,.
COC(=O)[C@H](C(C)C)N(CCCc1cn(CC2CCCCC2)nn1)S(=O)(=O)c1ccc(F)cc1Br,.,/,.,.,11,26,14
CCCCC(CCC(=O)Nc1cc([N+](=O)[O-])ccc1O)C(=O)O (centres undefined),.,.,.,.,.,/,/
COCCN1C(=O)[C@H]2C[C@@]13O[C@H](c1ccccn1)N=C3CC1c3ccccc3C[C@@]12C (some centres undefined),.,/,.,.,.,/,/
O=C(/C=C/c1ccccc1O)c1ccccc1,.,.,.,.,.,/,/
COc1ccc(CNCC#Cc2ccc(C)cc2)c(OC)c1,.,/,.,.,.,/,/
COC(=O)c1ccccc1NC(=O)CSc1nc(Nc2ccccc2)nc(N2CCOCC2)n1,.,.,.,.,8.7,.,9.1
COc1cccc(C#Cc2ccc3c(c2)O[C@H](CN(C)S(=O)(=O)c2ccccc2F)[C@H](C)CN([C@H](C)CO)S3(=O)=O)c1,.,.,.,.,10.7,.,.
CCCNC(=O)c1nnsc1S(=O)c1ccc(Cl)cc1 (centres undefined),.,.,.,.,.,/,/
COc1cccc(CN2C(=O)[C@@H]3Cc4c([nH]c5ccccc45)C(C)(C)N3C2=O)c1,.,.,.,.,8.7,.,14
COc1ccc(CC(=O)NC(=S)Nc2ccc(S(=O)(=O)NC(C)(C)C)cc2)cc1,.,.,.,.,9.9,32,15
CC(=O)Nc1ccc(Sc2ncnc3scc(-c4ccccc4)c23)cc1,.,.,.,.,10,.,10.0
C=CCn1c(SCc2cccc(C(F)(F)F)c2)nnc1-c1ccc(OC)cc1,.,/,.,.,.,/,/
CS(=O)(=O)c1ccc(C(=O)Nc2cccc(-c3nc4ccccc4[nH]3)c2)cc1,.,.,.,.,9.2,.,.
Cc1ccc(S(=O)(=O)N(C)c2ccc(OCC(=O)OCc3cccc(Br)c3)cc2)cc1,.,.,.,.,9.1,25,16
Cc1cccc(-c2cccc3c4c([nH]c23)[C@@H]2C[C@H](N(C)C(=O)c3ccccc3C)[C@H]([C@H](C)O)CN2CC4)c1,.,/,.,.,.,/,/
O=C(Nc1cccc(S(=O)(=O)Nc2ccccc2Cl)c1)c1ccc(N2CCCC2)c([N+](=O)[O-])c1,.,.,.,.,11.2,40.8,23.8
CCC[C@H]1[C@@H](N(C)Cc2cccs2)CC[C@@]23CCCN2C(=O)CCC[C@@H]13,.,/,.,.,.,/,/
Nc1ncnc(Nc2cccc(C(F)(F)F)c2)n1,.,.,.,.,.,/,/
C=CCn1c(COc2ccc(Cl)cc2)nnc1SCC(=O)c1ccc(-c2ccccc2)cc1,.,/,.,.,.,/,/
CCCC(=O)N1CCC(C(=O)NC2CCCc3ccccc32)CC1 (centres undefined),.,/,.,.,.,/,/
CC(C)=CCSc1nnc([C@@H](NC(=O)OC(C)(C)C)C(C)C)o1,.,.,.,.,.,/,/
Cc1cc(OC[C@@H](O)CN2CCC(C(O)(c3ccccc3)c3ccccc3)CC2)ccc1Br,.,/,.,.,.,/,/
Cc1ccccc1Nc1nc(N)nc(COC(=O)CCNS(=O)(=O)c2ccccc2)n1,.,.,.,.,12,.,.
SMILES,GC-B act,FAS TE block,GC-A act,ADAM10 inh,ADAM17 inh,ADAM10 counter,ADAM17 confirm
C=CCNc1cccc(Br)c1,.,.,.,.,9.1,.,.
Cc1cccc(C)c1NC(=O)CNc1ccccc1,.,.,.,.,11.0,.,.
CCO[C@H]1OC(C(=O)Nc2ccccc2)=C[C@@H](c2csc3ccccc23)[C@@H]1CCCO,.,.,.,.,10.1,.,11.9
O=C(COC(=O)C1CCN(S(=O)(=O)c2ccc3c(c2)OCCO3)CC1)Nc1ccc(C(F)(F)F)cc1,.,.,.,.,8.7,.,11
Cc1cc(Cl)ccc1C(O)c1ncc(-c2cccc(C(F)(F)F)c2)[nH]1 (centres undefined),.,.,.,.,9.2,40.0,18.4
CCN(CC)c1ccc(NC(=O)CSc2nc3ccccc3c(=O)n2-c2cc(S(=O)(=O)N(C)C)ccc2C)cc1,.,.,.,.,10,21,15
O=S1(=O)N[C@@H](Cc2ccccc2)COc2cc(N3CCOCC3)ccc21,.,/,.,.,.,/,/
Cc1ccc(S(=O)(=O)N2CCC(C(=O)NCc3cccs3)CC2)cc1,.,/,.,.,.,/,/
O=C(/C=C/c1ccccc1O)c1ccc(Cl)cc1,.,.,.,.,10.0,.,9.4
CC(C)(C)C1CCc2sc(-c3nnc(CCl)o3)cc2C1 (centres undefined),.,.,.,.,.,/,/
COCCNc1c2c(c(C#N)c3nc4ccccc4n13)CCCC2,.,.,.,.,.,/,/
CCOc1cccc2cc(C(=O)Nc3nccs3)c(=O)oc12,.,.,.,.,.,/,/
COc1ccc(Cc2nnc(SCC(=O)Nc3ccc(C)cc3)n(N)c2=O)cc1,.,.,.,.,9.8,.,.
O=C(CNC(=O)c1ccc(Cl)cc1)OC1CCOC1=O (centres undefined),.,.,.,.,.,/,/
Cc1csc(NC(=O)CCn2c(=O)oc3ccc(Cl)cc32)n1,.,.,.,.,8.7,.,.
O=C(CN1CCOCC1)Nc1ccccc1F,.,.,.,.,9.1,.,.
COc1ccc(Cn2cc(C(=O)c3ccccc3)c(=O)c3cc(OC)ccc32)cc1,.,.,.,.,.,/,/
CCOC(=O)C1=CCN(S(=O)(=O)c2ccccc2C)C1c1ccc(Cl)c(Cl)c1 (centres undefined),.,.,.,.,12.9,.,.
Cc1cnn(CCC(=O)NNC(=S)Nc2ccccc2)c1,.,.,.,.,11.9,.,.
O=C(CSc1nnc(-c2ccco2)n1Cc1ccco1)c1ccc([N+](=O)[O-])cc1,.,/,.,.,.,/,/
Cc1ccc(NC(=O)COC(=O)/C=C/c2cccs2)cc1,.,.,.,.,.,/,/

# Source: PubChem (several laboratories)
